In ChEMBL document CHEMBL4513216, “Probing the Open Global Health Chemical Diversity Library for Multistage-Active Starting Points for Next-Generation Antimalarials” (ACS Infect Dis, 2020):
Hit rate of the full screen: of about 69,000 compounds, about 8,600 (12%) showed an effect of 50% or more. What follows is part of a selection rich in strong results, with near analogues and random picks from the rest.

Test system: Plasmodium berghei
Assay: Screen against P. berghei liver stage (PbLuc), transformed with Luciferase, at 10uM
Type: functional, HepG2
Settings: tested at 10 uM

SMILES	INHIBITION
C=C(C)COc1ccccc1CN1CCC(C(=O)NCC)C1 (stereo not drawn)	3.06%
Cc1nc(CN(C)C2CCN(Cc3cccc4c3OCCO4)C2)no1 (stereo not drawn)	29.4%
O=C(NCCCN1CCOCC1)c1ccn(-c2ccc3ccccn23)n1	39.8%
CC(O)(CNC(=O)c1cccnc1-n1cccn1)c1cccs1 (stereo not drawn)	35.4%
CC1(C)CC1(C(=O)N1CC(c2cccnc2)C1)c1ccccc1F (stereo not drawn)	28.7%
CC(C)c1noc(-c2ccc(NCC3CCCOC3)nc2)n1 (stereo not drawn)	-118%
CCn1c(C)nnc1SCCn1cc(-c2ncc[nH]2)nn1	7.1%
CCN1CCC(CC(=O)N[C@H](C(=O)O)c2cccc(F)c2F)CC1	-2.39%
Cc1c(CS(C)(=O)=O)cccc1NCCCC1CCCC1	74.8%
CCN(CC)S(=O)(=O)N(C)Cc1ccncc1	69.7%
c1cc(CN2CCCC(c3nnc(-c4cnccn4)o3)C2)ccn1 (stereo not drawn)	26.8%
N#Cc1cccnc1N1CCC(C2CCCCCN2C(=O)C2CC2)CC1 (stereo not drawn)	-1.3%
Cc1cnn(CC2CCCN2C(=O)c2cc(C)nc3[nH]nc(C)c23)c1 (stereo not drawn)	-37.7%
Cc1ncnc2c1CCN(C(=O)c1cccn1C)CC2	-0.388%
CCOC(=O)CNC(=O)NCc1cccn1Cc1ccc(F)cc1	16.8%
O=C(CCO)N1CC2(CCN(c3ccccc3)C2)C1	61.9%
Cc1cc(NC(=O)N2CCN(C)CC2C)n(CCC#N)n1 (stereo not drawn)	53.4%
CNC(=O)COC(=O)c1ccn(-c2ccc(Cl)c(Cl)c2)n1	35.7%
CC(C)Nc1nc2c(c(N(C)C)n1)CCN(Cc1nccn1C)CC2	21.7%
CCc1nc(C2CCCN2C(=O)CCn2cncn2)no1 (stereo not drawn)	30.8%
Cc1ccc(-c2nc(CN3CCCC(C(=O)N(C)C)C3)cs2)o1 (stereo not drawn)	35.9%
O=C(NC1CCCC1)c1cc(Cn2cnc3ccccc32)on1	5.8%
CCCc1nc(C)cc(NCc2ccc(S(N)(=O)=O)cc2)n1	18.5%

SMILES	INHIBITION
CC(C)(C)CC(=O)N1C[C@H]2CCN[C@H]2C1	46.4%
C=C(C)Cn1nc(C)c(CN2CCN(C3CCCCC3)C(=O)C2)c1C	13.85%
O=C(N1CCC(Oc2ccncc2)CC1)C1(c2ccc(F)cc2)CC1	34.1%
COCCOc1cccc(CNCc2ccc(-n3cncn3)nc2)c1	-9.8%
Cc1occc1C(=O)N1CCO[C@H]2[C@H](OCc3ccccn3)CC[C@@H]21	30.3%
CNc1cc(C)nc(N2C[C@@H](C(=O)O)[C@H](C3CC3)C2)n1	38.6%
CCc1ccc(C(=O)N2CCCC(n3nc(C)nc3C)C2)o1 (stereo not drawn)	33.73%
Cc1ccc(CN2CCCC3(COCCN(Cc4c[nH]nn4)C3)C2)o1 (stereo not drawn)	30.5%
O=C(c1ccc2[nH]cnc2c1)N1CCC(Oc2cccnc2)CC1	47.2%
COCCN(CCOC)C(=O)c1cccc(Cn2nc(C)cc2C)c1	11.1%
O=C(CNc1ccccc1S(=O)(=O)C(F)F)NCc1ccco1	33.2%
Cc1oc(-c2cccs2)nc1C(=O)N(C)C1(C#N)CCC1	-11.6%
CC(C)c1ccc(CN2CCN(C(=O)c3cc(C4CC4)[nH]n3)CC2)cc1	60.2%
N[C@H]1c2ccccc2C[C@@H]1NC(=O)C1CCN(Cc2ccco2)CC1	-13.6%
CCOCC(O)CN1CCN(C(=O)c2ccc(C)nc2)CC1 (stereo not drawn)	24.2%
Cc1nc(C)n(CC2CCCN(CCc3ccccn3)C2)n1 (stereo not drawn)	53.8%
COCC(=O)NC(C)Cc1cccc(OC)c1 (stereo not drawn)	15.5%
CC(C)N(Cc1ccc(C(=O)O)o1)C(C)C	69.6%
Fc1ccc(CN2CCCC2Cn2cncn2)c2ncccc12 (stereo not drawn)	79.2%
OC(CN(Cc1ccccc1)Cc1ccccn1)c1cccs1 (stereo not drawn)	55.9%
O=C(O)c1cc2c(nc1N1CCOCC1)CCN(C1CCOC1)CC2 (stereo not drawn)	-12.1%
Cc1cn(CC(=O)N(C)Cc2cccc3ncccc23)c(=O)[nH]c1=O	-12.8%
Cc1cnccc1NCCNC(=O)[C@H]1CNC[C@H](C(=O)N2CCCC2)C1	15.9%

SMILES	INHIBITION
Cc1ccccc1C(=O)NC(C)CN1CCOC1=O (stereo not drawn)	39.3%
CCc1nnc(Sc2nn3cc(C)nc3s2)n1C	-9.8%
CC(C)(C)n1ncc2c1CCCC2NCc1ccc2c(c1)OCCO2 (stereo not drawn)	93.1%
COC(=O)CC1CCCCN1CC(=O)NCCc1ccc(F)cc1 (stereo not drawn)	38.5%
CC(=O)NCC(=O)N1CCOC2(CCCN(c3ccc(C)nn3)C2)C1 (stereo not drawn)	8.74%
CCc1ccc(NC(=O)c2n[nH]c(-n3cnnc3)n2)cc1	25.9%
Clc1cccc(Cl)c1-c1nnc(CNCCn2cccn2)o1	-48.4%
CCN(C(=O)COC)C(c1ccc(Cl)cc1)c1ccccn1 (stereo not drawn)	44.9%
CS(=O)(=O)N1CC[C@H]2O[C@H](C(=O)NCc3cccnc3)CC[C@H]21	11.4%
CC(Cn1cccn1)NC(=O)NCc1ccnc(OC2CCCC2)c1 (stereo not drawn)	23.5%
O=C(CN1CCOc2ccccc2C1)NCc1cc2n(n1)CCCNC2	12.9%
Clc1ccc(-c2ccc(C3CNCCO3)nc2)cc1 (stereo not drawn)	94.6%
Cn1cc2c(n1)C(CNCC1CCOCC1)OCC2 (stereo not drawn)	-4.02%
O=C(Nc1ccc(Cl)cn1)c1cncc(C2CCNCC2)n1	-10.4%
Cc1cc(N2CCN(C(=O)c3cnn(C(C)C)c3)CC2)nc(N)n1	-2.73%
CCCOc1ccccc1NCC(=O)Nc1ccc(CC)cc1	15%
CCOCCC1(CNC(=O)c2ccc(C)nc2)CCCC1	-30.6%
CN(C)c1nccc(C2CN(S(C)(=O)=O)C2)n1	20.2%
Cn1nccc1CN1CCOC(c2ccc(-c3cncnc3)cn2)C1 (stereo not drawn)	23.8%
Cc1ccn(-c2ccccc2NCc2ncc[nH]2)n1	7.9%
CCC1c2cccn2CCN1C(=O)c1ccno1 (stereo not drawn)	-48.4%
COc1ccc(-c2cnc(CN(CC(N)=O)C3CCCC3)o2)cc1	19.9%
O=C(Nc1cccc(CNCc2cccs2)c1)C1CCCC1	36.9%

SMILES	INHIBITION
Cc1nc(CN(C)C2CCN(CCc3cnn(C)c3)C2)no1 (stereo not drawn)	11.2%
O=C1CC(NCc2ccncc2)CN1Cc1cccc(F)c1 (stereo not drawn)	63.5%
Cn1nc(C(=O)NC2CC(C)(C)NC(C)(C)C2)cc1NC(=O)C1CC1	21.8%
CS(=O)(=O)N1Cc2nc(C(=O)NCc3ccccc3)oc2C1	24.6%
CC(C)N(C)Cc1ncn2c1CN(C(=O)C1CCCO1)CCC2 (stereo not drawn)	4.08%
Cc1nnc2n1CCN(C(=O)c1cn(-c3ccccc3)nn1)C2	-53.6%
O=C(c1nc(Cc2c[nH]c3ccccc23)no1)N1CCCC1	25.2%
CC(C)c1nc(CN2CCN(CC(O)c3ccccc3)CC2)no1 (stereo not drawn)	21.5%
Cc1ccc(CN2Cc3nnn(C)c3C(COCc3ccccc3)C2)s1 (stereo not drawn)	78.7%
Cc1cc(O)c(OCC(=O)Nc2nc3c(s2)CCCC3)cn1	40%
CC(C)N1CCO[C@H]2CN(Cc3cc[nH]n3)C[C@H]21	29.4%
Cc1noc(C)c1C(=O)NCc1ccc(N2CCC(C)CC2)nc1	74.9%
Cc1cc(-c2c(C)c(-c3cnn(C)c3)nc(N)c2C#N)oc1C	31.6%
CS(=O)(=O)N1C[C@@H](C(=O)Nc2cnccn2)C[C@H]2OCC[C@H]21	39.3%
CSCC[C@@H](CO)Nc1ccc(-c2nc(-c3ccccc3F)no2)cn1	76.8%
CC(=O)N1CCC(c2cccc(Oc3ccccc3)n2)CC1	9.98%
NC(=O)COc1cccc(CN2CCCC2c2ccc[nH]2)c1 (stereo not drawn)	62.6%
NCCn1nc(C2CCN(Cc3ccc(Cl)c(Cl)c3)C2)c2nccnc21 (stereo not drawn)	71.1%
CN(C)c1nccc(C2CCN(C(=O)CO)CC2)n1	-37%
Cc1ccc(OCCN2CCN(Cc3cnn(CCO)c3)CC2)cc1	22.25%
O=S(=O)(CC1CCCCO1)Nc1cc(F)ccc1-n1cccn1 (stereo not drawn)	25.7%
Cc1ccc(-n2cc3[nH]c(=O)n(C(C)C)n3c2=O)cc1	0.266%
COCCC(=O)N1CCC(c2cc(O)n(C)n2)C1 (stereo not drawn)	0.301%

SMILES	INHIBITION
N#Cc1ccc(OC2CCN(C(=O)c3ccccc3Cl)CC2)nc1	7.44%
O=C(CSc1ncccn1)N1C[C@@H]2CC[C@H]1CN(Cc1ccncc1)C2	21.6%
CC(=O)N1CCc2nc(-c3ccccc3)nc(NC(C)C)c2CC1	59.3%
Cn1nc(C2CCCN(Cc3cc(F)cc(F)c3)C2)c2nccnc21 (stereo not drawn)	36.4%
O=C(c1cccnc1O)N1CCN(CCc2cccs2)CC1	20.45%
CC(C)NC(=O)CCNC(=O)CCc1cc(Br)cs1	-35.3%
CN(CC(=O)NCC(F)(F)F)C(=O)c1ccc(C(=O)OC(C)(C)C)cc1	63.7%
Cc1ccsc1CN(C)Cc1nc2c(cnn2C)c(=O)[nH]1	26.3%
Cn1cccc1C(=O)N1CC[C@@H]2[C@@H]1CC(=O)N2CC1CCOCC1	51.2%
OCC1(Cc2ccc(Cl)cc2)CCN(Cc2cccnc2)CC1	92%
O=c1cc(CNCc2ccc3c(c2)OCO3)nc2ccccn12	14.3%
COc1cc(N2CCCn3cnc(COC(C)C)c3C2)ncn1	48.2%
CC1(C)CNC(=O)c2nc(CCCN3CCCC3)[nH]c2C1	83.2%
CC(C)N1CC2(CCC1=O)CCN(c1ccnc3ccccc13)CC2	20.5%
CNC(=O)C1CN(C(C)C)CCN1c1ncccn1 (stereo not drawn)	47.1%
CC(NC(=O)CN1CCN(c2cccc(Cl)c2)CC1)c1ccco1 (stereo not drawn)	22.6%
Cc1cccc(CN2CCn3cc(Cn4cccn4)nc3C2)n1	-46.9%
COCCN1CC=C(c2cccc(OC)c2)CC1	-6.72%
CC1CCCCN1C(=O)COc1nc(C(C)(C)C)no1 (stereo not drawn)	-29.2%
CCn1cnnc1C1CCN(C(=O)c2cc3c(s2)CCC3)CC1	61.3%
CN(C)C(=O)c1cccc(C2CNCCN2C)c1 (stereo not drawn)	15.255%
